# The campaign covered roughly 52,000 compounds. About 4,300 (8.3%) were called active. Cut-off read from the data, not from the text of the source: active = survival mostly below about 52% (no sharp cut-off); inactive = mostly above about 56%. Shown is part of a subset that was picked to be rich in actives.
# System: DeltatarO mutant
# Assay: S. aureus survival, RN4220 and DeltatarO strains – OD600, teichoic acid synthesis inhibitors, primary screen (AID 463173)
# Conditions: S. aureus RN4220 wild type/DeltatarO growth, OD600, 18 h, hits give low values, screened at 18.75 µg/mL (by protocol)
row,Structure (SMILES),survival
1,COc1cccc(C(=O)Nc2ccc3nc(SCc4ccc(C)cc4)sc3c2)c1,64% (inactive)
2,CC(=O)c1ccc(NS(=O)(=O)c2ccc(-c3cc(C)no3)s2)cc1,122% (inactive)
3,Cc1ccc2c(=O)cc(C(=O)Nc3ccc(S(=O)(=O)N4CCCCCC4)cc3)oc2c1,106% (inactive)
4,CCn1cc(C(=O)N2CCN(c3cc(Cl)ccc3C)CC2)c2cc(OC)c(OC)cc2c1=O,64% (inactive)
5,COc1cccc(CC(=O)Nc2ccc(-c3nc4ccccc4s3)cc2)c1,0% (active)
6,CCc1ccc(NC(=O)CSc2nc3ncccc3[nH]2)cc1,86% (inactive)
7,CCOc1ccc(CCNS(=O)(=O)c2c(C)nc3scc(C)n3c2=O)cc1OCC,83% (inactive)
8,Cc1ccccc1NS(=O)(=O)c1ccc2[nH]c3c(c2c1)CCCCC3,89% (inactive)
9,CCOc1ccc(NC(=O)CSc2nnnn2C2CCCC2)cc1,68% (inactive)
10,O=C(COc1ccccc1Cl)Nc1nnc(S(=O)(=O)N2CCCC2)s1,39% (active)
11,COc1cc([N+](=O)[O-])ccc1NC(=O)N1CCC2(CC1)Nc1ccccc1-n1cccc12,37% (active)
12,COc1ccccc1N1CCN(S(=O)(=O)c2ccc(F)c(C(=O)Nc3ccc(C)c(F)c3)c2)CC1,93% (inactive)
13,Cc1ccc(Cl)cc1N1CCN(c2nc3ccc(C(=O)c4ccccc4)cc3n3cnnc23)CC1,-4% (active)
14,CCc1ccccc1Nc1sc(C(=O)c2cccc(OC)c2)c(N)c1S(=O)(=O)c1ccccc1,72% (inactive)
15,CCN(CC)CCCNC(=O)CSc1c2c(nc3cc(Cl)ccc13)CCCC2,109% (inactive)
16,COc1ccc(-c2noc(CCC(=O)Nc3cccc(C)c3C)n2)cc1OC,69% (inactive)
17,Cc1ccsc1CN(C(=O)COc1ccc(Cl)cc1)C1CCS(=O)(=O)C1 (stereo not given),86% (inactive)
18,CCOC(=O)c1ccc(NC(=O)C2Cc3ccccc3CN2S(=O)(=O)c2ccc(Cl)cc2)cc1 (stereo not given),53% (inactive)
19,COc1cccc(CNC(=O)c2nnc(Cc3ccc(Cl)cc3)o2)c1,91% (inactive)
20,Cc1cc(C)c2sc(N(Cc3cccnc3)C(=O)CCS(=O)(=O)c3ccccc3)nc2c1,89% (inactive)
21,O=C(NCc1ccccc1Cl)c1ccc2oc(=O)n(Cc3ccccc3)c2c1,72% (inactive)
22,O=C(CSc1nc(Nc2ccc(F)c(F)c2)c2ccccc2n1)c1ccc(Cl)cc1,101% (inactive)
23,CCOc1ccc(NC(=O)CSc2nnc3scc(-c4ccccc4)n23)cc1,17% (active)

row,Structure (SMILES),survival
1,CCn1c(CNC(=O)c2ccc(OC)cc2)nnc1SCC(=O)Nc1ccc(F)cc1,130% (inactive)
2,O=C(NC(CO)C(=O)O)c1ccncc1 (stereo not given),94% (inactive)
3,Cc1cccc2nc(-c3ccccn3)c(Nc3ccc(F)cc3)n12,-9% (active)
4,Cc1cccc(CNC(=O)Cn2nc(C)n3c(cc4cc(F)ccc43)c2=O)c1,77% (inactive)
5,Cc1cc2[nH]c(=O)c(=O)[nH]c2cc1S(=O)(=O)N1CCN(c2cccc(C(F)(F)F)c2)CC1,78% (inactive)
6,CC(=O)Nc1ccc(Nc2c(CCC(C)C)c(C)c(C#N)c3nc4ccccc4n23)cc1,136% (inactive)
7,CCCCC(Sc1nc2cc3c(cc2c(=O)n1CCCC(=O)NCc1ccc2c(c1)OCO2)OCO3)C(=O)OCC (stereo not given),82% (inactive)
8,Cc1cc(C)n(-c2nc3cc(Cl)ccc3nc2N2CCN(c3ccccc3F)CC2)n1,98% (inactive)
9,Cc1ccc(OCCn2c(CCNC(=O)C3CCCCC3)nc3ccccc32)cc1,61% (inactive)
10,COc1ccccc1N1CCN(C(=O)c2ccco2)CC1,104% (inactive)
11,CCc1ccc(-c2cn3c(n2)sc2cc(C(=O)NCCc4ccc(OC)cc4OC)ccc23)cc1,59% (inactive)
12,Cc1ccccc1C(=O)Nc1cccc(OCc2cc(=O)n3c4c(sc3n2)CCCC4)c1,101% (inactive)
13,O=S(=O)(Nc1c(F)cccc1F)c1ccc2c(c1)OCCO2,63% (inactive)
14,Cn1cc(S(=O)(=O)c2ccccc2)c(=O)c2cc(F)c(N3CCN(c4ccccc4)CC3)cc21,116% (inactive)
15,CC1CCN(C(=O)Cn2c(SCC(=O)NC(C)(C)C)nc3ccccc32)CC1,92% (inactive)
16,CCc1ccc(C(=O)c2cnc3ccc(F)cc3c2S(=O)(=O)c2ccccc2)cc1,123% (inactive)
17,CCCCOc1ccccc1C(=O)N(Cc1ccc(C)o1)C1CCS(=O)(=O)C1 (stereo not given),71% (inactive)
18,CC(C)COC(=O)Cc1c(O)c2ccccc2[nH]c1=O,39% (active)
19,COc1ccc(OC)c(NC(=O)C2CCN(S(=O)(=O)c3ccc4c(c3)CC(C)N4C(C)=O)CC2)c1 (stereo not given),75% (inactive)
20,Cc1c(C(=O)NCc2cccc(Cl)c2)sc2ncnc(N(C)C3CCCCC3)c12,101% (inactive)
21,CCOc1ccccc1N1CC(c2nc3ccccc3n2CCOc2ccccc2)CC1=O (stereo not given),32% (active)
22,COc1ccc(C2CC(=O)Nc3c2c(=O)[nH]c2nc4ccccc4n32)cc1 (stereo not given),66% (inactive)
23,CCOC(=O)c1c(S(=O)(=O)NCC(=O)N2CCN(c3ccccc3OC)CC2)c(C)n(C)c1C,77% (inactive)

row,Structure (SMILES),survival
1,Cc1ccc2c(=O)c(C(=O)c3cccc(Cl)c3)cn(CC(=O)Nc3ccc4c(c3)OCCO4)c2n1,80% (inactive)
2,COc1ccccc1C(=O)Nc1ccc(S(=O)(=O)Nc2nc(C)cc(C)n2)cc1,61% (inactive)
3,Cc1ccc2c(CC(=O)Nc3ccc(S(=O)(=O)N4CCC(C)CC4)cc3)coc2c1,59% (inactive)
4,COc1ccc(-c2nc3ccccc3s2)cc1NC(=O)c1cc(OC)c(OC)c(OC)c1,57% (inactive)
5,O=C(CCC1N=C2c3ccccc3N=C(SCc3ccc(Cl)cc3)N2C1=O)NCCc1ccccc1 (stereo not given),90% (inactive)
6,CCc1cccc(-n2nnc(-c3nsc(NC(=O)c4cccs4)n3)c2C)c1,-5% (active)
7,O=C(CC1(O)C(=O)N(CCc2ccccc2)c2ccc(Br)cc21)c1ccc(F)cc1 (stereo not given),55% (inactive)
8,Cc1ccccc1C(=O)Nc1ccc2oc(-c3ccc(Cl)c(Cl)c3)nc2c1,64% (inactive)
9,O=C(COC(=O)c1ccccn1)Nc1ccccc1,101% (inactive)
10,CCOC(=O)C1CCN(c2ncnc3c2nnn3C)CC1,37% (active)
11,COc1ccc(NC(=O)Cn2cnc3sc(C)c(S(=O)(=O)N4CCN(C)CC4)c3c2=O)cc1OC,167% (inactive)
12,COc1ccc(NC(=O)NC2COc3ccccc3C2)cc1Cl (stereo not given),57% (inactive)
13,CCOc1ccccc1CNc1nc2nc(C)cc(C)n2n1,97% (inactive)
14,COC(=O)c1c(C)sc(-c2c(-c3ccc4c(c3)OCCO4)[nH]c3c2c(=O)n(C)c(=O)n3C)c1O,43% (active)
15,CCS(=O)(=O)c1ncc(Cl)c(C(=O)Nc2c(C(=O)c3ccc(C)cc3)oc3ccccc23)n1,50% (active)
16,CCc1ccc(NC(=O)CC2C(=O)N(c3ccccc3)C(=O)N2C(C)C)cc1 (stereo not given),-5% (active)
17,Cc1ccc(S(=O)(=O)c2nnn3c2nc(NC2CCCCCC2)c2sccc23)cc1C,-4% (active)
18,COc1ccc(NC(=O)c2ccco2)cc1NC(=O)c1cccc(C)c1OC,37% (active)
19,COc1ccc(-c2nnc(SCC#N)o2)cc1,74% (inactive)
20,Cc1ccccc1Cn1c2ccccc2c2cnn(CC(=O)NCCc3ccccc3)c(=O)c21,96% (inactive)
21,COc1ccccc1NC(=O)N1CCN(Cc2nc3ccc(C)cc3o2)CC1,84% (inactive)
22,O=C(CSc1cn(CCNC(=O)c2cccc(C(F)(F)F)c2)c2ccccc12)Nc1ccc2c(c1)OCCO2,87% (inactive)
23,CCOc1cccc(NC(=O)C2CC(=O)N(C)C(=Nc3cccc(OC)c3)S2)c1 (stereo not given),82% (inactive)

row,Structure (SMILES),survival
1,Cc1ccccc1NC(=O)/C(C#N)=C/c1ccc(Cl)cc1Cl,32% (active)
2,Cc1cc(C)c2oc(-c3ccc(NC(=O)COc4ccccc4C)cc3)nc2c1,67% (inactive)
3,Cc1cc(=O)n(Cc2ccc(Cl)cc2)c2c1c(C)nn2-c1ccccc1,126% (inactive)
4,CC1CCCCN1CCCNC(=O)c1[nH]c2ccccc2c1Sc1ccc(Cl)cc1 (stereo not given),1% (active)
5,COc1ccc(CCNC(=O)c2cc(=O)c3ccc(C)cc3o2)cc1OC,62% (inactive)
6,CCc1ccc(NC(=O)Cn2c(=O)n(-c3cc(OC)c(OC)c(OC)c3)c(=O)c3ccccc32)cc1,72% (inactive)
7,CCCC(=O)Nc1cc(-c2nc3cccnc3s2)ccc1C,109% (inactive)
8,Cc1ccccc1OC(=O)c1snnc1C,90% (inactive)
9,COc1ccccc1NC(=O)c1c(-c2ccc(C)cc2)nnc2ccccc12,105% (inactive)
10,CCOC(=O)/C(C)=C1\NC(C)(C)Cc2ccccc21,92% (inactive)
11,O=C(CN1C(=O)COc2ccc(S(=O)(=O)N3CCOCC3)cc21)N1CCN(c2ccc(Cl)cc2)CC1,92% (inactive)
12,CCc1ccc(NC(=O)CSc2nc3ccccc3c(=O)n2CCNC(C)=O)cc1,87% (inactive)
13,COc1cc(OC)c(NS(=O)(=O)c2cc(-c3cnc(C)o3)ccc2OC)cc1Cl,67% (inactive)
14,COc1ccc(CNC(=O)CCS(=O)(=O)c2ccc3c(c2)oc(=O)n3C)cc1,75% (inactive)
15,CCOC(=O)c1ccccc1Nc1cc(C)nc2nc(-c3ccco3)nn12,128% (inactive)
16,NC(=O)c1ccc(-c2ccccc2)cc1C(N)=O,66% (active)
17,CCOC(=O)N1CCC(NC(=O)c2cnn(-c3ccc(F)cc3F)c2C2CCN(C(=O)OC(C)(C)C)CC2)CC1,71% (inactive)
18,COc1ccc(N(C)C(=O)c2oc(=O)c3ccccc3c2-c2ccc(C)cc2)c(OC)c1,97% (inactive)
19,Cc1cc(C)n(CCc2nc3c4ccccc4nc(N4CCN(c5cccc(C)c5C)CC4)n3n2)n1,86% (inactive)
20,CC1CCC(Nc2ncnc3onc(-c4ccc(F)cc4)c23)CC1 (stereo not given),82% (inactive)
21,O=C(CCC(=O)N1CC2CCCN2c2ccccc21)NCc1ccccc1 (stereo not given),74% (inactive)
